# Source: PubChem BioAssay (Tox21)
# Where “and” joins values, the source holds several entries; their conditions need not be identical. Equal values may be shown once. Results filed as inconclusive are left out. A call without a number means that no potency is given here. More than one record can exist for a structure, and the calls need not agree. Calls of active or inactive are those of the source. Unless noted, the call rests on the fitted dose curve; in most records, active means well fitted curve in the direction sought with a large enough effect in the repeat runs; inconclusive means weak or mixed curves; inactive means no such curve, though single readings can be large; an effect the other way counts as inactive or inconclusive.
# Test: qHTS assay for small molecules that induce genotoxicity in human embryonic kidney cells expressing luciferase-tagged ATAD5 - cell viability (AID 651634; calls by dose curve; further: nearly all actives have a fitted effect of over 25% in size)
# Settings: HEK293T ATAD5-luc cells viability, CellTiter-Fluor, 15.5 h; series mostly up to 83.3 µM; activity, negative = cytotoxicity: at the top concentration
# Method in brief: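 Fluorescence from CellTiter-Fluor, reporting protease activity within live cells, served as the viability read-out. HEK293T cells carrying luciferase-tagged ATAD5 had been treated with compound for 15.5 hr at 37C.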
# Potency means the concentration at half of the fitted maximal effect.
Compound,"activity, negative = cytotoxicity",Potency
CCN(Cc1c(F)cccc1Cl)c1c([N+](=O)[O-])cc(C(F)(F)F)cc1[N+](=O)[O-],-18.9% (inactive),–
C1=CC2C3C=CC(C3)C2C1 (centres undefined),34.6% (inactive),–
C/C=C/C=C/C(=O)O,–,inactive
O=C1OC2(c3ccccc31)c1cc(Br)c(O)c(Br)c1Oc1c2cc(Br)c(O)c1Br,–,21.1 µM (active) and 1.56 µM (active) and 19.9 µM (active)
CCCCCCc1ccc(O)cc1O,–,inactive
Cc1ccc(S(=O)(=O)O)cc1,–,inactive
Nc1ccc(O)c([N+](=O)[O-])c1,–,53.9 µM (active)
CCN(CC)C(=O)c1cccc(C)c1,–,inactive

# Test: qHTS assay for small molecule disruptors of the mitochondrial membrane potential - cell viability (AID 720634; calls by dose curve; further: nearly all actives have a fitted effect of over 20% in size;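 on activity change, negative = cytotoxicity: human HepG2 liver cancer cells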)
# Settings: HepG2 viability, ATP luminescence (CellTiter-Glo), 1 h; series mostly up to 83.2 µM; activity change, negative = cytotoxicity: at the top concentration
# Method in brief: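 Cells: HepG2, 2,000/well, attached overnight. Compound 1 hr, 37 C/5% CO2. +m-MPI dye, +CellTiter-Glo 30 min RT. Readout: luminescence (ATP).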
Compound,"activity change, negative = cytotoxicity",Potency
O=CC(=O)c1ccccc1,33.1% (inactive),–
CC(C)NCC(O)c1ccc(O)c(O)c1 (centres undefined),–,inactive
O=C1NS(=O)(=O)c2ccccc21,–,inactive
CN[C@H]1CC[C@@H](c2ccc(Cl)c(Cl)c2)c2ccccc21,-6.87% (inactive),–
O=c1[nH]cnc2c1ncn2[C@H]1CC[C@@H](CO)O1,–,inactive
O=C(Nc1ncc([N+](=O)[O-])s1)c1cccs1,–,15 µM (active)
CC(=O)CCC(=O)O,–,inactive
CC/C(=C(\c1ccccc1)c1ccc(OCCN(C)C)cc1)c1ccccc1,–,54.8 µM (active) and 61.1 µM (active)
C=C(C)C(=O)OCC(C)O (centres undefined),–,inactive
CCCCCCCCCCCCCCCC[N+](C)(C)Cc1ccccc1,–,26.6 µM (active)
CCCC[P+](CCCC)(CCCC)CCCC,–,inactive
CC(O)(P(=O)(O)O)P(=O)(O)O,–,inactive
CC(=O)CC(c1ccccc1)c1c(O)c2ccccc2oc1=O (centres undefined),–,inactive
Nc1c2c(nc3ccccc13)CCCC2,–,inactive
COc1ccc2cc(S(=O)(=O)N[C@H](CC(=O)N[C@H](Cc3ccc(CN4[C@H](C)CCC[C@@H]4C)cc3)C(=O)N(C)C(C)C)c3ccc4c(c3)OCO4)ccc2c1,-13% (inactive),–
CN1CCC[C@H]1c1cccnc1,–,inactive
CCN(Cc1c(F)cccc1Cl)c1c([N+](=O)[O-])cc(C(F)(F)F)cc1[N+](=O)[O-],-17.3% (inactive),–
CCCCC(CC)C(=O)O (centres undefined),–,inactive
C1=CC2C3C=CC(C3)C2C1 (centres undefined),14.2% (inactive),–
C/C=C/C=C/C(=O)O,–,inactive
O=C1OC2(c3ccccc31)c1cc(Br)c(O)c(Br)c1Oc1c2cc(Br)c(O)c1Br,–,inactive
CC(C)c1c(C(=O)Nc2ccccc2)c(-c2ccccc2)c(-c2ccc(F)cc2)n1CC[C@@H](O)C[C@@H](O)CC(=O)O,–,inactive
Cc1ccc(S(=O)(=O)O)cc1,–,inactive
Nc1ccc(O)c([N+](=O)[O-])c1,-18.8% (inactive),–
CCN(CC)C(=O)c1cccc(C)c1,–,inactive

# Test: qHTS assay for small molecule disruptors of the mitochondrial membrane potential (AID 720635)
# Settings: HepG2 mitochondrial membrane potential, Mito-MPS dye ratio; series mostly up to 83.2 µM; ratio activity, negative = MMP loss: at the top concentration
# Method in brief: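 Mitochondrial membrane potential tracked with Mito-MPS dye, red aggregates (ex 540/em 590 nm) against green monomers (ex 490/em 535 nm). Compound treatment 1 hr at 37C, dye 30 min in HepG2.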
Compound,"ratio activity, negative = MMP loss",Potency
CC(C)NCC(O)c1ccc(O)c(O)c1 (centres undefined),28.3% (inactive),–
O=C1NS(=O)(=O)c2ccccc21,–,inactive
O=c1[nH]cnc2c1ncn2[C@H]1CC[C@@H](CO)O1,-2.25% (inactive),–
O=C(Nc1ncc([N+](=O)[O-])s1)c1cccs1,–,0.668 µM (active)
CC(=O)CCC(=O)O,–,inactive
CCCCCCCCCCCCCCCC[N+](C)(C)Cc1ccccc1,–,4.22 µM (active) and 10 µM (active) and 13.9 µM (active)
CCCC[P+](CCCC)(CCCC)CCCC,3.71% (inactive),–
CC(O)(P(=O)(O)O)P(=O)(O)O,–,inactive
Nc1c2c(nc3ccccc13)CCCC2,-2.23% (inactive),–
COc1ccc2cc(S(=O)(=O)N[C@H](CC(=O)N[C@H](Cc3ccc(CN4[C@H](C)CCC[C@@H]4C)cc3)C(=O)N(C)C(C)C)c3ccc4c(c3)OCO4)ccc2c1,–,10.3 µM (active)
CN1CCC[C@H]1c1cccnc1,–,inactive
CCN(Cc1c(F)cccc1Cl)c1c([N+](=O)[O-])cc(C(F)(F)F)cc1[N+](=O)[O-],–,54.5 µM (active)
CCCCC(CC)C(=O)O (centres undefined),–,inactive and 6.86 µM (active)
C/C=C/C=C/C(=O)O,–,inactive
CCCCCCc1ccc(O)cc1O,–,5.96 µM (active) and 4.87 µM (active) and 6.86 µM (active)
Cc1ccc(S(=O)(=O)O)cc1,–,inactive
Nc1ccc(O)c([N+](=O)[O-])c1,–,3.03 µM (active)

# Test: qHTS assay to test for compound auto fluorescence at 590 nm (red) in HepG2 cells (AID 720674)
# Settings: HepG2 autofluorescence, red 540/590 nm, 1 h; series mostly up to 91.3 µM; fluorescence, relative to Rose Bengal: at the top concentration
# Method in brief: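 Red autofluorescence (Ex/Em 540/590 nm, Rose Bengal sodium equivalents) was measured in HepG2 cells, 2,000 per well in MEM plus 10% FBS, plated overnight at 37 C. Readings were taken 1 hr after adding 23 nL compound or DMSO, at 37 C and 5% CO2.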
Compound,"fluorescence, relative to Rose Bengal",Potency
O=CC(=O)c1ccccc1,0.0082% (inactive),–
CC(C)NCC(O)c1ccc(O)c(O)c1 (centres undefined),–,inactive
CN1[C@@H]2CC(OC(=O)[C@H](CO)c3ccccc3)C[C@H]1[C@@H]1O[C@@H]12 (some centres undefined),–,inactive
O=C1NS(=O)(=O)c2ccccc21,–,inactive
CN[C@H]1CC[C@@H](c2ccc(Cl)c(Cl)c2)c2ccccc21,0.157% [at 46 µM] (inactive),–
COc1ccc(CN(CCN(C)C)c2ccccn2)cc1,–,inactive
O=c1[nH]cnc2c1ncn2[C@H]1CC[C@@H](CO)O1,–,inactive
O=C(Nc1ncc([N+](=O)[O-])s1)c1cccs1,-0.575% [at 46 µM] (inactive),–
CC(=O)CCC(=O)O,–,inactive
CC/C(=C(\c1ccccc1)c1ccc(OCCN(C)C)cc1)c1ccccc1,–,inactive
O=S1(=O)OC(c2ccc(O)cc2)(c2ccc(O)cc2)c2ccccc21,–,inactive
C=C(C)C(=O)OCC(C)O (centres undefined),–,inactive
CCCCCCCCCCCCCCCC[N+](C)(C)Cc1ccccc1,–,inactive
CCCC[P+](CCCC)(CCCC)CCCC,–,inactive
CC(O)(P(=O)(O)O)P(=O)(O)O,–,inactive
CC(=O)CC(c1ccccc1)c1c(O)c2ccccc2oc1=O (centres undefined),–,inactive
Nc1c2c(nc3ccccc13)CCCC2,–,inactive
COc1ccc2cc(S(=O)(=O)N[C@H](CC(=O)N[C@H](Cc3ccc(CN4[C@H](C)CCC[C@@H]4C)cc3)C(=O)N(C)C(C)C)c3ccc4c(c3)OCO4)ccc2c1,0.0807% (inactive),–
CN1CCC[C@H]1c1cccnc1,–,inactive
CCN(Cc1c(F)cccc1Cl)c1c([N+](=O)[O-])cc(C(F)(F)F)cc1[N+](=O)[O-],-0.363% (inactive),–
CCCCC(CC)C(=O)O (centres undefined),–,inactive
C1=CC2C3C=CC(C3)C2C1 (centres undefined),-0.436% (inactive),–
C/C=C/C=C/C(=O)O,–,inactive
O=C1OC2(c3ccccc31)c1cc(Br)c(O)c(Br)c1Oc1c2cc(Br)c(O)c1Br,–,3.16 µM (active) and 2.51 µM (active)
CC(C)c1c(C(=O)Nc2ccccc2)c(-c2ccccc2)c(-c2ccc(F)cc2)n1CC[C@@H](O)C[C@@H](O)CC(=O)O,–,inactive
CCCCCCc1ccc(O)cc1O,–,inactive
Cc1ccc(S(=O)(=O)O)cc1,–,inactive
Nc1ccc(O)c([N+](=O)[O-])c1,0.291% (inactive),–
CCN(CC)C(=O)c1cccc(C)c1,–,inactive
